Assay outcomes deposited in PubChem BioAssay by National Center for Advancing Translational Sciences (NCATS).
A selection: hits, their analogues and other compounds. The true share with any hit is near 19%.
TDP1 cell noCPT: qHTS for Inhibitors of human tyrosyl-DNA phosphodiesterase 1 (TDP1): qHTS in cells in absence of CPT; DT40 Tdp1-/- hTDP1 cells, no CPT, ATP luminescence, 48 h; Potency, µM (highest dose often 46.2 µM), for the others: top-dose activity change, negative = growth inhibition, hits mostly inhibitors; actives 15% (n = 420,000); further: potency means the concentration at half of the fitted maximal effect; nearly all actives have a fitted effect of over 55% in size
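A cellular qHTS used chicken DT40 cells lacking endogenous Tdp1 but carrying stably transfected human TDP1. Compounds were applied without camptothecin, and cell growth kinetics were judged by ATP-dependent luminescence after ≥48 hr.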
ELG1 DNA repair: qHTS screen for small molecules that inhibit ELG1-dependent DNA repair in human embryonic kidney (HEK293T) cells expressing luciferase-tagged ELG1; HEK293T ELG1-luciferase reporter, luminescence, 16 h; DNA damage induced by 5-fluorouridine; Potency, µM (doses to about 46.1 µM), inactives show at the highest dose activity change, negative = inhibition, hits mostly inhibitors; AID 504467, 2011; actives 2.3% (n = 330,000); further: potency means the concentration at half of the fitted maximal effect; nearly all actives have a fitted effect of over 55% in size
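DMSO vehicle served as the neutral condition. Each well held 2,000 cells given 5-fluorouridine plus compound; after 16 hr at 37 °C/5% CO2, ONE-Glo was added and luciferase measured 30 min later.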
Giardia killer: Small Molecules that selectively kill Giardia lamblia: qHTS | Giardia lamblia trophozoite viability | activity change, % at 7.66 µM, hits read low | actives 0.15% (n = 340,000) | AID 540267, 2011; in the data active means activity change below about -80%; inconclusive means between about -30% and that limit;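 further: parasites exposed to compound for two days anaerobically before the ATP read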
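Compounds were tested on trophozoites seeded at 100 cells/well and held 48 hrs at 37 deg C anaerobically. An ATP-based luminescent kit measured the remaining live cells.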
TDP1 cell CPT: qHTS for Inhibitors of human tyrosyl-DNA phosphodiesterase 1 (TDP1): qHTS in cells in presence of CPT; actives 12% (n = 420,000); chicken DT40 Tdp1-/-;hTDP1 cells + 20 nM CPT, ATP luminescence, 48 h; Potency, µM (series often up to 46.2 µM), inactives show at the highest dose activity change, negative = growth inhibition, actives largely listed as inhibitors; further: potency means the concentration at half of the fitted maximal effect; nearly all actives have a fitted effect of over 55% in size
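Chicken DT40 Tdp1-/- cells stably complemented with human TDP1 were seeded at 400 cells/well in medium containing 20 nM camptothecin, exposed to pin-transferred compounds, and grown at 37 °C for at least 48 hr. Viability was read as ATP luminescence.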
IL1B secr inh: qHTS for Inhibitors of Inflammasome Signaling: IL-1-beta AlphaLISA Primary Screen. actives 4.7% (n = 360,000). AID 743279, 2014. THP-1 LPS/ATP IL-1B secretion, AlphaLISA, 16 h; active compounds read low. activity change, % at 57.5 µM; in the data active means activity change below about -50%; inconclusive means mostly about -30% to -49%
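THP-1 cells pretreated 1 hr with compounds (up to 57.5 uM final), then stimulated with LPS (250 ng/mL final) plus ATP (1.25 mM final); secreted IL-1B measured by AlphaLISA after 16 hr, decreased signal indicating inhibition.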
TDP1 inh: qHTS Assay for Inhibitors of Tyrosyl-DNA Phosphodiesterase (TDP1). recombinant TDP1, AlphaScreen DNA substrate cleavage. AID 485290, 2010. Potency, µM (top dose mostly 130 µM), inactives show top-dose activity change, negative = inhibition, actives largely listed as inhibitors. Tyrosyl-DNA phosphodiesterase 1 (Homo sapiens), Q9NUW8. actives 0.28% (n = 350,000); further: potency means the concentration at half of the fitted maximal effect; nearly all actives have a fitted effect of over 40% in size
Target sequence (Q9NUW8 whole entry, looked up): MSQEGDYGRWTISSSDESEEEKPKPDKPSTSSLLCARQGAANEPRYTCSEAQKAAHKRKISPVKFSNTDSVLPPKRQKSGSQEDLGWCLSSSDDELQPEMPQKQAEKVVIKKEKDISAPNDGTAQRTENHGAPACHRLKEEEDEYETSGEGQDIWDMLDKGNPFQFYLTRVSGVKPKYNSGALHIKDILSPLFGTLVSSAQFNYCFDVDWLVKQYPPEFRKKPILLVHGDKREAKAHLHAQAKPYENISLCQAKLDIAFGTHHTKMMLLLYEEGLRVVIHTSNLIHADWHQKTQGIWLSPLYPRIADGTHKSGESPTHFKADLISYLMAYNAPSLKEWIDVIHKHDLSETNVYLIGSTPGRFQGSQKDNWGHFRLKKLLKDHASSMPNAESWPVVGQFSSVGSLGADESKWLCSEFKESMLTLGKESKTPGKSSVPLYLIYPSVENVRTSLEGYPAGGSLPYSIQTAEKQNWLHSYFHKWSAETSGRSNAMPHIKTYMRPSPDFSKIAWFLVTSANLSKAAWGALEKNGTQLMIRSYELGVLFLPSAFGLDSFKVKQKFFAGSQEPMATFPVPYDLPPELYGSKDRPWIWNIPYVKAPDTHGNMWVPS
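Recombinant E. coli-expressed Tdp1 (1 nM) preincubated with compound 15 min at RT, then 5'-biotin/3'-phosphotyrosine-FITC DNA substrate (15 nM) added for 5 min. AlphaScreen beads (10 ug/ml) added, 10 min RT; tyrosine-FITC cleavage read as signal loss.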
Numbers without * were called inactive; ? = inconclusive; nt = no result shown; [ ] = another dose, or the depositor's remark. Unless noted, the call rests on the fitted dose curve; in most records, active means well fitted curve in the direction sought with a large enough effect; inconclusive means small, poorly fitted or top-dose-only effect, or another doubt; inactive means no such curve, though single readings can be large; an effect the other way counts as inactive or inconclusive. On the % scale 0 is the no-effect control and ±100 the full control effect.

SMILES	TDP1 cell noCPT	ELG1 DNA repair	Giardia killer	TDP1 cell CPT	IL1B secr inh	TDP1 inh
COc1ccc(S(=O)(=O)Nc2cccc3c2O[C@H](CN(C)S(=O)(=O)c2cccs2)[C@@H](C)CN([C@H](C)CO)C3=O)cc1	-11.1%	8.3%	-4.2	?	-10.6	0.0%
CC1=C(c2ccc(C)c(C)c2)S(=O)(=O)N(Cc2ccc(C(=O)NCc3ccc(C)cc3)cc2)C1=O	?	nt	nt	?	nt	2.0%
COc1cc2cc(CCOC(=O)c3ccco3)oc(=O)c2cc1OC	-14.9%	-7.5%	-6.7	2.3%	17.5	1.8%
O=C(c1cc(COc2ccc(F)cc2Cl)on1)N1CC2C[C@@H]3CC1C[C@H](C2)C3	?	?	-8.4	1.3µM*	-15.5	0.3%
Cc1cccc(NC(=O)c2ccc3c(c2)OCCO3)c1	?	?	?	-24.9%	1.2	5.9%[0.0935 µM]
CCOC1=C2[C@@H](CN(S(=O)(=O)c3ccc(C)cc3)[C@H]2c2ccc(CC)cc2)[C@H]2C(=O)N(C)C(=O)[C@H]2C1	?	nt	nt	?	-18.3	nt
COc1cccc(CC2(CO)CCCN(Cc3ccc(C)s3)C2)c1 (centres undefined)	?	-2.7%	11.5	-17.8%	-6.2	nt
CCN1CCC(N(Cc2ccc3c(c2)OCO3)C(=O)Nc2ccc(Br)c(C)c2)CC1	16.4µM*	nt	nt	?	nt	-1.2%
Cc1cccc(-n2cc(-c3ccc([N+](=O)[O-])cc3)[nH]c2=S)c1	3.9%	12.1%	-11.1	8.4%	8.5	-1.9%
Cc1cccc(NC(=O)Cn2c(=O)n(CC3CCC(C(=O)NCCc4ccccc4)CC3)c(=O)c3ccccc32)c1C (centres undefined)	-27.5%	nt	nt	-14.8%	nt	7.5%
Cc1oc(C(C)(C)C)cc1C(=O)N1CCN(C(c2ccccc2)c2ccccc2)CC1	?	0.5%	43.8	?	-68.5*	8.6%
CC(c1ccco1)N(C(=O)COc1ccc(Cl)cc1Cl)c1ccccn1 (centres undefined)	20.6µM*	?	-13.9	?	?	4.5%
CCSc1nnc(NC(=O)CSc2nc3c(c(=O)n2CC)SC(C)C3)s1 (centres undefined)	8.2µM*	?	-19.9	13µM*	53.1	2.1%
C=CCN(c1ccccc1)S(=O)(=O)c1cc2c(cc1C)NC(=O)CO2	-27.9%	7.9%	-2.2	?	26.7	nt
CCCc1nn2c(=O)cc(COC(=O)c3ccco3)nc2s1	-17.3%	nt	nt	-7.4%	nt	3.2%
COc1ccc(N(C(C)C(=O)Nc2ccc(S(=O)(=O)N3CCCCC3)cc2)S(C)(=O)=O)cc1 (centres undefined)	29.1µM*	-0.7%	1.1	?	5.4	nt
NC(c1ccccc1)c1csc(NC(=O)Nc2ccccc2Oc2ccccc2)n1 (centres undefined)	14.6µM*	nt	nt	?	-11.3	nt
COc1ccc2c(c1)CCc1c(C(=O)NCCc3ccc(OC)c(OC)c3)noc1-2	12.6µM*	?	1.4	?	-16.7	0.0%
CCOC(=O)C1=C(C)NC(=O)NC1C(C)C (centres undefined)	-7.3%	nt	11.4	-15.3%	23.1	nt
Cc1ccc(C(=O)c2ccccc2C(=O)O)c(O)c1	-0.5%	0.1%	6.6	-19.6%	23.7	3.7%
COC(=O)[C@@H](NC(=O)O[C@@H]1C(=O)c2cc(Br)ccc2O[C@H]1c1cccc(OC)c1)C(C)C	nt	9.1%	nt	nt	nt	6.2%
COc1ccc2c(c1)CC(C1(O)C(=O)N(C)c3ccccc31)C2=O (centres undefined)	?	-1.3%	2.0	?	0.0	1.9%
CCC(=O)Nc1cccc(-n2nnnc2SCC(=O)c2ccc(C)c(C)c2)c1	?	-31.4%	-1.7	?	-91.8*	2.6%
Cc1ccc(OCC(COCc2ccccc2)NC(C)C)cc1 (centres undefined)	18.4µM*	nt	17.0	?	?	nt
COC(=O)C1CCCCN1Cc1nc(N(C)C)c2ccccc2n1 (centres undefined)	-13.7%	nt	nt	5.3%[9.04 µM]	nt	nt
SMILES	TDP1 cell noCPT	ELG1 DNA repair	Giardia killer	TDP1 cell CPT	IL1B secr inh	TDP1 inh
Cc1c(Cl)cccc1NC(=O)N1CCC(CN2CCCC2)CC1	-15.6%	nt	nt	4.3%	nt	3.7%
NC(=S)N/N=C\c1c(OCc2ccccc2Cl)ccc2ccccc12	?	?	24.7	6.51µM*	-18.8	6.3%
O=[N+]([O-])c1ccc(O)c(-c2nn[nH]n2)c1	?	?	3.8	18.4µM*	7.3	8.7%
CCCCNC(=O)C1(C)CCN1C(=O)c1ccc2c(c1)C(C)(C)CCC2(C)C (centres undefined)	13µM*	nt	nt	20.6µM*	47.2	nt
COCCNC(=O)c1ccc2c(=O)n(CCc3ccccc3)c(SCC(=O)CC(=O)OC)nc2c1	20.6µM*	nt	nt	?	nt	0.0%
Cc1cc(Br)ccc1OCCCCNC(C)(C)C	20.6µM*	-16.9%	6.5	?	?	-2.9%
CC(=O)N1CCc2c(sc3c2c(=O)n(-c2ccc(C)cc2)c(=O)n3CC(=O)Nc2ccccc2)C1	16.4µM*	nt	nt	?	nt	2.9%
CCOc1ccc(CNC(=O)c2ccccc2NC(=O)c2nsc3ccccc23)cc1	18.4µM*	nt	nt	20.6µM*	nt	2.7%
CCOc1ccccc1NC(=O)C(C)Sc1nc2c(c(=O)[nH]1)CCCC2 (centres undefined)	?	nt	nt	?	nt	5.7%
O=C(CSc1ccc(Cl)cc1)Nc1ccc(NC(=O)c2ccco2)cc1	-10.1%	?	8.2	-1.4%	-10.6	0.0%
CNc1oc(/C=C/c2cc(OC)c(OC)c(OC)c2)nc1C#N	23.1µM*	nt	8.3	?	nt	7.0%
COc1ccccc1NC(=O)C1CCN(S(=O)(=O)c2ccc3[nH]c4c(c3c2)CCCCC4)CC1	?	nt	nt	?	nt	7.9%
CC(=O)N1CCc2cc(Br)cc(S(=O)(=O)CCC(=O)Nc3ccc(C)cc3Cl)c21	-23.1%	nt	nt	-1.7%	nt	-2.9%
COc1ccc(C(=O)Nc2ccc(N3CCN(C(C)=O)CC3)cc2)cc1[N+](=O)[O-]	nt	2.9%	nt	nt	nt	1.2%
CCCSc1ncnc2c1c(-c1ccccc1)cn2-c1ccccc1OC	20.6µM*	nt	nt	?	nt	-2.9%
COc1ccc(C2=NNC(=Nc3cc(S(=O)(=O)N(C)C)ccc3C)SC2)c(OC)c1	16.4µM*	14.6µM*	-7.8	?	-54.3*	5.6%
CS(=O)(=O)Oc1ccc2c(c1)O/C(=C\C=C\c1ccccc1)C2=O	?	3.0%	-12.8	?	-0.8	10.0%
O=C(NCc1ccccc1Br)c1ccc2c(c1)OCCO2	-14.4%	23.3%	11.8	4.5%	3.0	nt
[O-][n+]1cccc2c(Br)cc(Br)c(O)c21	?	?	-6.1	?	-62.3*	8.1%
Cn1c(=O)n(C)c2cc(NC(=O)CSc3nc4ccccc4c(=O)[nH]3)ccc21	-26.0%	?	7.3	-16.0%	54.2	3.3%[0.0935 µM]
